# Active and inactive are the calls of the source. Cut-off read from the data, not from the text of the source: active = inhibition above about 31%; inactive = the rest.
# Test: reversal of MRP1-mediated doxorubicin resistance, pilot screen, H69AR cells, doxorubicin co-treatment (AID 601)
# Conditions: H69AR cells, CellTiter-Glo, 72 h; compound alone cytotoxicity; at 10 µM
row,Structure (SMILES),viability [%]
1,O=C(NCC1CCCO1)C1CCC(CNS(=O)(=O)c2ccccc2)CC1 (stereo not drawn),90.3
2,COC(=O)CSc1ncccc1-c1nc2ccccc2[nH]1,90.8
3,O=C(CSc1nc(-c2ccco2)cc(C(F)(F)F)n1)N1CCCc2ccccc21,84
4,CC(=O)Nc1ccc(NC(=O)Cn2cnc3c(cnn3C(C)(C)C)c2=O)cc1,98.9
5,Cn1c(=O)[nH]c(=O)c2c1nc(N1CCOCC1)n2CC(O)COc1ccc2ccccc2c1 (stereo not drawn),88.3
6,OCC(O)CN1CCN(c2ccccc2)CC1 (stereo not drawn),92.9
7,NS(=O)(=O)c1cc2c(cc1Cl)NC(CSCc1ccccc1)=NS2(=O)=O,92.6
8,CN(CC(=O)N1CCCc2c1c(=O)oc1ccc(O)cc21)Cc1ccccc1,90
9,CCc1c(C)nc2ncnn2c1NCCc1ccc(OC)c(OC)c1,80.6
10,Cc1nn(-c2ccccc2)c2[nH]c(C(F)(F)F)cc(=O)c12,108
11,N#CCc1ccc(NC(=O)Nc2cccc(Cl)c2)cc1,92.5
12,c1coc(-c2nnc(-c3cccs3)o2)c1,102
13,COc1cc(SC)ccc1C(=O)Nc1ccccc1C#N,70.5
14,CCCCCn1c(CN2CCN(c3cccc(Cl)c3)CC2)nc2c1c(=O)n(C)c(=O)n2C,88
15,COc1ccccc1-n1c(SCC(=O)NC(C)(C)C)nnc1-c1ccco1,96.1
16,NS(=O)(=O)c1cc2c(cc1Cl)NC=NS2(=O)=O,100
17,Cc1cc(C)n(-c2nc3sc4c(c3c3nnc(SC(C)C)n23)CC(C)(C)OC4)n1,84.4
18,N=c1nc(N2CCCCC2)cc(N)n1O,99.8
19,CN(C)C(=O)Oc1ccc[n+](C)c1,87
20,O=S(=O)(c1cccs1)N1CCN(Cc2nc3ccccc3s2)CC1,84.9

row,Structure (SMILES),viability [%]
1,O=C(Nc1ccccc1C(=O)O)c1cccc(NC(=O)c2ccc(Br)o2)c1,102
2,COc1ccc(Cn2c(N)c(C#N)c3nc4ccccc4nc32)cc1OC,99.5
3,CC(=O)SCC(=O)N=c1sc2cc(F)ccc2n1C,93.4
4,C=CCOC(=O)C1=C(C)NC(=O)NC1c1cn(-c2ccccc2)nc1-c1cccs1 (stereo not drawn),91
5,O=S(=O)(NCc1cn2ccccc2n1)c1cc(F)ccc1F,96.6
6,COc1cc(C(=O)Nc2cc(-c3ccccc3)[nH]n2)cc(OC)c1OC,26
7,CC(C)(Oc1ccc(Cl)cc1)C(=O)NCc1ccncc1,94.2
8,O=C(CCNS(=O)(=O)c1ccc(Br)s1)N1CCCCC1,94.2
9,CCOc1ccc(NC(=O)CC2NCCNC2=O)cc1 (stereo not drawn),95.3
10,CC(=O)Nc1ccc(Cc2ccncc2)cc1,96.1
11,CCOC(=O)N1CCC(N(C(=O)Nc2cccc(OC)c2)C(C)CC)CC1 (stereo not drawn),96.9
12,Cc1nc(-c2coc3cc(OCC(=O)O)ccc3c2=O)cs1,90.5
13,Cc1ccc2nc(-c3ccc(S(=O)(=O)N4CCOCC4)cc3)cn2c1,105
14,Cc1[nH]nc2c1C(c1ccc(F)cc1)C1=C(CC(C)(C)CC1=O)N2 (stereo not drawn),87.4
15,CC(C)Oc1ccc2c(=O)c(-c3ccccc3)coc2c1,89.7
16,COc1ccc(-c2[nH]nc3c2C(c2ccncc2)C(C#N)=C(N)O3)cc1 (stereo not drawn),92.2
17,O=C(c1cccc2c1C(=O)N(Cc1cccnc1)C2)N1CCN(c2ccccc2)CC1,93.3
18,COc1ccc(OC)c(NS(=O)(=O)Cc2ccccc2)c1,97.5
19,O=C(Nc1ccc(F)cc1)N(CCCN1CCOCC1)Cc1cc2cc3c(cc2[nH]c1=O)OCO3,90.8

# Test: 384-well plate pilot, post-Golgi transport modulator project, inhibition of yeast transport mutant growth (AID 636)
# Conditions: absorbance 615 nm, about 18 h, stronger effect = higher value
row,Structure (SMILES),inhibition
1,O=C(NCC1CCCO1)C1CCC(CNS(=O)(=O)c2ccccc2)CC1 (stereo not drawn),1.95% (inactive)
2,COC(=O)CSc1ncccc1-c1nc2ccccc2[nH]1,-2.33% (inactive)
3,O=C(CSc1nc(-c2ccco2)cc(C(F)(F)F)n1)N1CCCc2ccccc21,-1.05% (inactive)
4,CC(=O)Nc1ccc(NC(=O)Cn2cnc3c(cnn3C(C)(C)C)c2=O)cc1,-5.47% (inactive)
5,Cn1c(=O)[nH]c(=O)c2c1nc(N1CCOCC1)n2CC(O)COc1ccc2ccccc2c1 (stereo not drawn),-6.58% (inactive)
6,OCC(O)CN1CCN(c2ccccc2)CC1 (stereo not drawn),1.95% (inactive)
7,NS(=O)(=O)c1cc2c(cc1Cl)NC(CSCc1ccccc1)=NS2(=O)=O,-4.29% (inactive)
8,CN(CC(=O)N1CCCc2c1c(=O)oc1ccc(O)cc21)Cc1ccccc1,-7.3% (inactive)
9,CCc1c(C)nc2ncnn2c1NCCc1ccc(OC)c(OC)c1,-7.03% (inactive)
10,Cc1nn(-c2ccccc2)c2[nH]c(C(F)(F)F)cc(=O)c12,-5.62% (inactive)
11,N#CCc1ccc(NC(=O)Nc2cccc(Cl)c2)cc1,-6.44% (inactive)
12,c1coc(-c2nnc(-c3cccs3)o2)c1,-5.33% (inactive)
13,COc1cc(SC)ccc1C(=O)Nc1ccccc1C#N,-7.4% (inactive)
14,CCCCCn1c(CN2CCN(c3cccc(Cl)c3)CC2)nc2c1c(=O)n(C)c(=O)n2C,7.7% (inactive)
15,COc1ccccc1-n1c(SCC(=O)NC(C)(C)C)nnc1-c1ccco1,-4.79% (inactive)
16,NS(=O)(=O)c1cc2c(cc1Cl)NC=NS2(=O)=O,0.13% (inactive)
17,Cc1cc(C)n(-c2nc3sc4c(c3c3nnc(SC(C)C)n23)CC(C)(C)OC4)n1,1.23% (inactive)
18,N=c1nc(N2CCCCC2)cc(N)n1O,-1.17% (inactive)
19,CN(C)C(=O)Oc1ccc[n+](C)c1,-1.17% (inactive)
20,O=S(=O)(c1cccs1)N1CCN(Cc2nc3ccccc3s2)CC1,4.79% (inactive)

row,Structure (SMILES),inhibition
1,O=C(Nc1ccccc1C(=O)O)c1cccc(NC(=O)c2ccc(Br)o2)c1,-10.8% (inactive)
2,COc1ccc(Cn2c(N)c(C#N)c3nc4ccccc4nc32)cc1OC,-6.58% (inactive)
3,CC(=O)SCC(=O)N=c1sc2cc(F)ccc2n1C,-5.26% (inactive)
4,C=CCOC(=O)C1=C(C)NC(=O)NC1c1cn(-c2ccccc2)nc1-c1cccs1 (stereo not drawn),-6.49% (inactive)
5,O=S(=O)(NCc1cn2ccccc2n1)c1cc(F)ccc1F,-5.68% (inactive)
6,COc1cc(C(=O)Nc2cc(-c3ccccc3)[nH]n2)cc(OC)c1OC,-4.27% (inactive)
7,CC(C)(Oc1ccc(Cl)cc1)C(=O)NCc1ccncc1,-6.89% (inactive)
8,O=C(CCNS(=O)(=O)c1ccc(Br)s1)N1CCCCC1,-6.03% (inactive)
9,CCOc1ccc(NC(=O)CC2NCCNC2=O)cc1 (stereo not drawn),-5.95% (inactive)
10,CC(=O)Nc1ccc(Cc2ccncc2)cc1,-4.8% (inactive)
11,CCOC(=O)N1CCC(N(C(=O)Nc2cccc(OC)c2)C(C)CC)CC1 (stereo not drawn),-2.21% (inactive)
12,Cc1nc(-c2coc3cc(OCC(=O)O)ccc3c2=O)cs1,-5.14% (inactive)
13,Cc1ccc2nc(-c3ccc(S(=O)(=O)N4CCOCC4)cc3)cn2c1,-1.17% (inactive)
14,Cc1[nH]nc2c1C(c1ccc(F)cc1)C1=C(CC(C)(C)CC1=O)N2 (stereo not drawn),-5.14% (inactive)
15,CC(C)Oc1ccc2c(=O)c(-c3ccccc3)coc2c1,-1.04% (inactive)
16,COc1ccc(-c2[nH]nc3c2C(c2ccncc2)C(C#N)=C(N)O3)cc1 (stereo not drawn),-5.81% (inactive)
17,O=C(c1cccc2c1C(=O)N(Cc1cccnc1)C2)N1CCN(c2ccccc2)CC1,-4.93% (inactive)
18,COc1ccc(OC)c(NS(=O)(=O)Cc2ccccc2)c1,-7.81% (inactive)
19,O=C(Nc1ccc(F)cc1)N(CCCN1CCOCC1)Cc1cc2cc3c(cc2[nH]c1=O)OCO3,-7.97% (inactive)

# From PubChem BioAssay
